Results from the supplement of paper PMC10849652.
The full data set covers some 7,900 targets. This sample favours those with a hit. About 0.6% of all pairs of compound and target were hits.

UniProt Q7Z7E8, sequence (Q7Z7E8 whole entry, looked up): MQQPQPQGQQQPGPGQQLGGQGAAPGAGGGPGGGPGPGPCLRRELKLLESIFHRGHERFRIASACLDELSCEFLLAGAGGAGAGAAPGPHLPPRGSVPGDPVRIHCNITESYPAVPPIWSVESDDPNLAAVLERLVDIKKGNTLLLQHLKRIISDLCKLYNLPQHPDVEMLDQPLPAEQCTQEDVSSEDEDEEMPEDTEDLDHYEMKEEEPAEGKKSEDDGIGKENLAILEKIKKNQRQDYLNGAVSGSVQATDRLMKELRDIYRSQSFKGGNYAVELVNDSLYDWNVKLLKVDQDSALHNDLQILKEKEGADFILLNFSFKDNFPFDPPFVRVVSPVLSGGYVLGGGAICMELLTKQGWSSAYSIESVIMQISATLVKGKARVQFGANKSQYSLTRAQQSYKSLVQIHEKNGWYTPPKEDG
UniProt Q9BTX3, sequence (Q9BTX3 whole entry, looked up): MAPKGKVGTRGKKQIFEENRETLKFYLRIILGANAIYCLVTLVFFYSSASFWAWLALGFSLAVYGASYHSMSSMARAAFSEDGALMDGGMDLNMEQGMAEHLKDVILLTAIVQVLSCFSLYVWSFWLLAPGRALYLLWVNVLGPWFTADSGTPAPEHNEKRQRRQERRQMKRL
UniProt Q9BZI7, sequence (Q9BZI7 whole entry, looked up): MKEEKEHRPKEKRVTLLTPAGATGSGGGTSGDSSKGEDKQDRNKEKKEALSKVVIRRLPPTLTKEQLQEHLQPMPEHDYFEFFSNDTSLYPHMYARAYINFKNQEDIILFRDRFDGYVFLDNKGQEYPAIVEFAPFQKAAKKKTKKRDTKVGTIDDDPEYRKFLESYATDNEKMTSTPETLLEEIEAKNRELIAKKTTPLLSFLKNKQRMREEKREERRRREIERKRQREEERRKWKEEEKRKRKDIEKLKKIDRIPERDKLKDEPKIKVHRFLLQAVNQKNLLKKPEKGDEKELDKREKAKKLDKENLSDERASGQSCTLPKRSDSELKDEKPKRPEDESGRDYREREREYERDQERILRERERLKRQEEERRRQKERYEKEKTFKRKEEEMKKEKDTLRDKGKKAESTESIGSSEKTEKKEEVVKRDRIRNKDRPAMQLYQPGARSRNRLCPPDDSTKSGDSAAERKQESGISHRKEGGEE
UniProt Q5TAX3, sequence (Q5TAX3 whole entry, looked up): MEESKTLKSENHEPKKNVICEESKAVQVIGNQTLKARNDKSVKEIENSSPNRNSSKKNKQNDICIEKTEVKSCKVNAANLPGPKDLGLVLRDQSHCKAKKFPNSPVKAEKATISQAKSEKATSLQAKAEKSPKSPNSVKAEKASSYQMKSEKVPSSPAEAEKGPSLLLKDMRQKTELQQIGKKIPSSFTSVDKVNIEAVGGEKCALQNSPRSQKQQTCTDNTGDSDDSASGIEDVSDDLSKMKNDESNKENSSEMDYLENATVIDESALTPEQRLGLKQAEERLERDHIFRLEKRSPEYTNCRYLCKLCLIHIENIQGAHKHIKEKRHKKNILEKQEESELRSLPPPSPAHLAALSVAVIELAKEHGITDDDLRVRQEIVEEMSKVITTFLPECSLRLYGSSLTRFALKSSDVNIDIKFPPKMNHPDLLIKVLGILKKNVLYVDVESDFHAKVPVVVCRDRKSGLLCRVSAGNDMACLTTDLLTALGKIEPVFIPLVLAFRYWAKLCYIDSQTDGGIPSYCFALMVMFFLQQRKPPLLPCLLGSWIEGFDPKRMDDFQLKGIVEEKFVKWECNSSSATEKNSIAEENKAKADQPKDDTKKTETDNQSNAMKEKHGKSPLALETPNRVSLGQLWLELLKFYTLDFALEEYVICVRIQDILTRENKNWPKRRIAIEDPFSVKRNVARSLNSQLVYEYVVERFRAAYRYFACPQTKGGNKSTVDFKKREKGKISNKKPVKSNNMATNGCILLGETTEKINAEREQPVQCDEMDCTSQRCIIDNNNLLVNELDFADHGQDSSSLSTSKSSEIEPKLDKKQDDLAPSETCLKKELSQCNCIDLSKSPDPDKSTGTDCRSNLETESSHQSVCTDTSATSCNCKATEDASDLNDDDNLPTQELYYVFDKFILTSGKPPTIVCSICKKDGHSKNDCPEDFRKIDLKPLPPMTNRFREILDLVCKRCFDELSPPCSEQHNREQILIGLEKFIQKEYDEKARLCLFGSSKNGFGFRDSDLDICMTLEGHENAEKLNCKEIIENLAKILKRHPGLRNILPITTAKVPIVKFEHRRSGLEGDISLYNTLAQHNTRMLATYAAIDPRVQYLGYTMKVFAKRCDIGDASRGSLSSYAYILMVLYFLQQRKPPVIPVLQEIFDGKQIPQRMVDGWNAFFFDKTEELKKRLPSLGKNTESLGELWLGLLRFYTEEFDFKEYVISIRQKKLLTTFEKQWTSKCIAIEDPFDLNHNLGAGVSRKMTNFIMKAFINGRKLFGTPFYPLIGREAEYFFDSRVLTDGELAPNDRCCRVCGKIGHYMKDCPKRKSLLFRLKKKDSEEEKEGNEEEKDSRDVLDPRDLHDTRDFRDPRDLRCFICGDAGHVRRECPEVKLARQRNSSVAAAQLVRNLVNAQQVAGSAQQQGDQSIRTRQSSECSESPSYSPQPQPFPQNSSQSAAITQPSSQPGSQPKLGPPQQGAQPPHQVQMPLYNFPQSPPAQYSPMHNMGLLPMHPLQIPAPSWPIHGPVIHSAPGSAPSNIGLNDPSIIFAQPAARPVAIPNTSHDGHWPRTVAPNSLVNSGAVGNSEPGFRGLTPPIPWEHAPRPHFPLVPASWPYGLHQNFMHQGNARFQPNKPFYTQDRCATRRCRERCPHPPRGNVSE
UniProt Q15388, sequence (Q15388 whole entry, looked up): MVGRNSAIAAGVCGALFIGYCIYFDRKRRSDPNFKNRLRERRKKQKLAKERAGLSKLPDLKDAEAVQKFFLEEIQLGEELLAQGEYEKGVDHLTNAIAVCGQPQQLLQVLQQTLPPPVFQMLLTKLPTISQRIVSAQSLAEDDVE
UniProt Q8IZ69, sequence (Q8IZ69 whole entry, looked up): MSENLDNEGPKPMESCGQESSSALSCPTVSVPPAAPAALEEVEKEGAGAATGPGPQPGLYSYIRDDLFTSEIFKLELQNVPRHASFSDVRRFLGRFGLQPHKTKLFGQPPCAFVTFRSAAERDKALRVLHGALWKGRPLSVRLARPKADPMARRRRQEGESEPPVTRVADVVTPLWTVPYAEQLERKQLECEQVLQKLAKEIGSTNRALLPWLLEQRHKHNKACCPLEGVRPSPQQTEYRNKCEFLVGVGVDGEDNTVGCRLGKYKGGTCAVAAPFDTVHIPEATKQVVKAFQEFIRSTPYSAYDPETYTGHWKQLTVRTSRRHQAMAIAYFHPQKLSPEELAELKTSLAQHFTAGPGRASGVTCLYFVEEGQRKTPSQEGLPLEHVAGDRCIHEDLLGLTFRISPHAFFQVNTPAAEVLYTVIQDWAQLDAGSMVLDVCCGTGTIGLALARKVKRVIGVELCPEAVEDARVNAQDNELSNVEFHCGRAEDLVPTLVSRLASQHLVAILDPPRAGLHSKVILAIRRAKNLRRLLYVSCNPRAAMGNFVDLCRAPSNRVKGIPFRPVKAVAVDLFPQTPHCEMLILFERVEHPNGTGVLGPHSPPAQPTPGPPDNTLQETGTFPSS
UniProt Q7Z3J2, sequence (Q7Z3J2 whole entry, looked up): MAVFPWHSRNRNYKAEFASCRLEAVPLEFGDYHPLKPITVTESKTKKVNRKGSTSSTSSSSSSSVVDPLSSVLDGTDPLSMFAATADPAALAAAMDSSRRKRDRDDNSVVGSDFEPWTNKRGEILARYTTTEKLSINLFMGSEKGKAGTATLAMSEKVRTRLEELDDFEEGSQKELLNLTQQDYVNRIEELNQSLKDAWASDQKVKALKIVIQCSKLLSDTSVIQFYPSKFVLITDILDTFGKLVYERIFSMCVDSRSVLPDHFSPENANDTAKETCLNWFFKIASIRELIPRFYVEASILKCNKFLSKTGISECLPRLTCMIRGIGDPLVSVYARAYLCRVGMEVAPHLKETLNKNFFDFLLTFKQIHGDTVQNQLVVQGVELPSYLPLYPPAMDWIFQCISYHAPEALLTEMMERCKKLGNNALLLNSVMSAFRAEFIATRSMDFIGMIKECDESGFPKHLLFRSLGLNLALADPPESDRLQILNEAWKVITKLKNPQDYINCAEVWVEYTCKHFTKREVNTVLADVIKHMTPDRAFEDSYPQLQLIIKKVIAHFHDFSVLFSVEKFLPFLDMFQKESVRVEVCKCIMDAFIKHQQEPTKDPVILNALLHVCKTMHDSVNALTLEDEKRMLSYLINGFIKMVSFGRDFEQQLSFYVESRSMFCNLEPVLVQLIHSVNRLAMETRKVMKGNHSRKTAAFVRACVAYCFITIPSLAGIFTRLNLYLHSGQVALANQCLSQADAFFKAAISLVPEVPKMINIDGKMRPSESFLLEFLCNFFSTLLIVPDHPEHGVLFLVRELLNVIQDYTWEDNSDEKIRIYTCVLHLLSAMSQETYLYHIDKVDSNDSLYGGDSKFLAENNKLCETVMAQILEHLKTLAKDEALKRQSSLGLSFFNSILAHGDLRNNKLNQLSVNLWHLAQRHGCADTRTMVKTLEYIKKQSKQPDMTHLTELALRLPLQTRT
UniProt Q92890, sequence (Q92890 whole entry, looked up): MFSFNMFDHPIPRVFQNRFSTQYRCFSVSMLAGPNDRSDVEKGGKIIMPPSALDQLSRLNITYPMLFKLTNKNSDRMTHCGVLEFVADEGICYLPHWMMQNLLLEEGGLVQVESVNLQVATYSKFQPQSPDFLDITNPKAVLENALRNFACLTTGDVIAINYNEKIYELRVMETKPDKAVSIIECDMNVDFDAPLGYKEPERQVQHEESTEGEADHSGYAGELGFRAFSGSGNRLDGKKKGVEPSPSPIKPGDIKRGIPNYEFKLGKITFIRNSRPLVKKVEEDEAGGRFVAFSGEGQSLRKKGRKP
UniProt Q86XT9, sequence (Q86XT9 whole entry, looked up): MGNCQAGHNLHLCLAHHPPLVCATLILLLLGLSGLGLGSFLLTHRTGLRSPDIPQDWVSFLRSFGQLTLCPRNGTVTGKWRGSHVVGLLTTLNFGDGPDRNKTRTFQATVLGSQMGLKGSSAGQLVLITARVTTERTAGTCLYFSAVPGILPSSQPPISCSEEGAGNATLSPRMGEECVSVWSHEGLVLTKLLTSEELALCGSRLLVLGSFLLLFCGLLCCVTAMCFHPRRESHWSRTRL

What follows are targets tested with CC1=C2C(=CC=C1)N=C(N(C2=O)C3=CC=CC=C3C)CN4C=NC5=C(N=CN=C54)N (assay: log2 fold change, soluble protein after heating vs DMSO (PISA); higher = thermal stabilisation; K562 cells, 10 uM, 30 min; active = over 0.2 and 3.5 SD of the protein, either way, in both replicates (recomputed)).
Outline: (§1)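 Quantification of soluble protein used TMTpro 16plex LC-MS/MS, with channel sums equalised. Samples were the supernatant after 21,000xg for 90 min of pooled aliquots from K562 cells (2×10^6 cells/mL) treated with 10 μM compound for 30 min, heated for 3 min over 48°C-58°C, and extracted in PBS with 0.5% NP-40 at 4°C. Values, from duplicates, describe thermal stability against control samples on a log2 fold-change scale.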
With UFD1 isoform 1 (UniProt Q92890) the log2 fold change was 0.033 (inactive). TMEM208 (UniProt Q9BTX3) was tested, and the log2 fold change was 0.088 (inactive). UBE2Q1 (UniProt Q7Z7E8) was tested, and the log2 fold change was 0.053 (inactive). With TOMM20 (UniProt Q15388) the log2 fold change was 0.028 (inactive). In the case of UPF3B (UniProt Q9BZI7), the log2 fold change is reported as -0.161 (inactive). TUT4 (UniProt Q5TAX3) was tested, and the log2 fold change was 0.214 (inactive). TRMT2A (UniProt Q8IZ69) was tested, and the log2 fold change was -0.026 (inactive). In the case of VPS35L (UniProt Q7Z3J2), the log2 fold change is reported as 0.011 (inactive). WDR61 (UniProt Q9GZS3) was tested, and the log2 fold change was 0.077 (inactive). In the case of TMEM219 (UniProt Q86XT9), the log2 fold change is reported as -0.172 (inactive). In the case of UBA6, the log2 fold change is reported as 0.06 (inactive). In the case of USP34 (UniProt Q70CQ2), the log2 fold change is reported as 0.142 (inactive). For UBE4B isoform 4 (UniProt O95155), the log2 fold change was 0.019 (inactive).

What follows are targets tested with Cc1sc2c(c1C)C(c1ccc(Cl)cc1)=N[C@@H](CC(=O)OC(C)(C)C)c1nnc(C)n1-2 in the same assay as above.
Outline: as §1
TTC38 (UniProt Q5R3I4) was tested, and the log2 fold change was -0.061 (inactive). TSFM (UniProt P43897) was tested, and the log2 fold change was -0.138 (inactive). For VPS8 (UniProt Q8N3P4), the log2 fold change was -0.034 (inactive). For TXNRD1 (UniProt Q16881), the log2 fold change was -0.031 (inactive). In the case of TUBA4A (UniProt C9JJQ8), the log2 fold change is reported as -0.011 (inactive). In the case of WARS2 (UniProt Q9UGM6), the log2 fold change is reported as -0.002 (inactive). UBA52 (UniProt P62987) was tested, and the log2 fold change was 0.265 (inactive). In the case of TMEM164 (UniProt Q5U3C3), the log2 fold change is reported as -0.22 (inactive). For XPO6 (UniProt Q96QU8), the log2 fold change was 0.015 (inactive). With TTI1 (UniProt O43156) the log2 fold change was -0.025 (inactive). With TOP2A isoform 4 (UniProt P11388) the log2 fold change was 0.252 (inactive). UBAP2L isoform 1 (UniProt Q14157) was tested, and the log2 fold change was 0.001 (inactive). With UFL1 (UniProt O94874) the log2 fold change was 0.001 (inactive). With XRCC5 (UniProt P13010) the log2 fold change was 0 (inactive). With VTI1B (UniProt Q9UEU0) the log2 fold change was -0.032 (inactive). For TMEM173 (UniProt Q86WV6), the log2 fold change was -0.099 (inactive). With WBP4 (UniProt O75554) the log2 fold change was 0.014 (inactive). VDAC1 (UniProt P21796) was tested, and the log2 fold change was -0.007 (inactive). In the case of TRAPPC2L (UniProt Q9UL33), the log2 fold change is reported as -0.063 (inactive). TRAM1 (UniProt Q15629) was tested, and the log2 fold change was 0.049 (inactive). In the case of WASHC3 (UniProt Q9Y3C0), the log2 fold change is reported as -0.001 (inactive). For TMEM106B (UniProt Q9NUM4), the log2 fold change was -0.097 (inactive). In the case of VPS41 (UniProt P49754), the log2 fold change is reported as -0.017 (inactive). With UFD1 isoform 1 (UniProt Q92890) the log2 fold change was -0.045 (inactive). For TMEM208 (UniProt Q9BTX3), the log2 fold change was -0.14 (inactive). With UBE2Q1 (UniProt Q7Z7E8) the log2 fold change was -0.001 (inactive). With TOMM20 (UniProt Q15388) the log2 fold change was 0.006 (inactive). In the case of UPF3B (UniProt Q9BZI7), the log2 fold change is reported as 0.363 (inactive). With TUT4 (UniProt Q5TAX3) the log2 fold change was -0.052 (inactive). In the case of TRMT2A (UniProt Q8IZ69), the log2 fold change is reported as 0.1 (inactive). VPS35L (UniProt Q7Z3J2) was tested, and the log2 fold change was -0.024 (inactive). In the case of WDR61 (UniProt Q9GZS3), the log2 fold change is reported as 0.032 (inactive). With TMEM219 (UniProt Q86XT9) the log2 fold change was 0.016 (inactive). In the case of UBA6, the log2 fold change is reported as 0.001 (inactive). USP34 (UniProt Q70CQ2) was tested, and the log2 fold change was -0.003 (inactive). For UBE4B isoform 4 (UniProt O95155), the log2 fold change was 0.006 (inactive).

These targets were tested with c1ccc([C@@H]2C[C@H]2NC2CCNCC2)cc1 in the same assay as above.
Outline: as §1
TTC38 (UniProt Q5R3I4) was tested, and the log2 fold change was -0.016 (inactive). In the case of TSFM (UniProt P43897), the log2 fold change is reported as 0.012 (inactive). VPS8 (UniProt Q8N3P4) was tested, and the log2 fold change was 0.017 (inactive). For TXNRD1 (UniProt Q16881), the log2 fold change was -0.032 (inactive). With TUBA4A (UniProt C9JJQ8) the log2 fold change was 0.229 (inactive). In the case of WARS2 (UniProt Q9UGM6), the log2 fold change is reported as 0.06 (inactive). With UBA52 (UniProt P62987) the log2 fold change was 0.193 (inactive). TMEM164 (UniProt Q5U3C3) was tested, and the log2 fold change was 0.068 (inactive). For XPO6 (UniProt Q96QU8), the log2 fold change was -0.072 (inactive). TTI1 (UniProt O43156) was tested, and the log2 fold change was -0.085 (inactive). For TOP2A isoform 4 (UniProt P11388), the log2 fold change was 0.002 (inactive). In the case of UBAP2L isoform 1 (UniProt Q14157), the log2 fold change is reported as 0.011 (inactive). For UFL1 (UniProt O94874), the log2 fold change was -0.066 (inactive). In the case of XRCC5 (UniProt P13010), the log2 fold change is reported as -0.003 (inactive). In the case of VTI1B (UniProt Q9UEU0), the log2 fold change is reported as 0.02 (inactive). In the case of TMEM173 (UniProt Q86WV6), the log2 fold change is reported as -0.005 (inactive). For WBP4 (UniProt O75554), the log2 fold change was 0.051 (inactive). With VDAC1 (UniProt P21796) the log2 fold change was 0.026 (inactive). In the case of TRAPPC2L (UniProt Q9UL33), the log2 fold change is reported as 0.038 (inactive). For TRAM1 (UniProt Q15629), the log2 fold change was -0.018 (inactive). For WASHC3 (UniProt Q9Y3C0), the log2 fold change was 0.028 (inactive). For TMEM106B (UniProt Q9NUM4), the log2 fold change was 0.034 (inactive). For VPS41 (UniProt P49754), the log2 fold change was -0.052 (inactive). In the case of UFD1 isoform 1 (UniProt Q92890), the log2 fold change is reported as 0.019 (inactive). With TMEM208 (UniProt Q9BTX3) the log2 fold change was 0.031 (inactive). For UBE2Q1 (UniProt Q7Z7E8), the log2 fold change was 0.062 (inactive). In the case of TOMM20 (UniProt Q15388), the log2 fold change is reported as 0.008 (inactive). In the case of UPF3B (UniProt Q9BZI7), the log2 fold change is reported as -0.001 (inactive). TUT4 (UniProt Q5TAX3) was tested, and the log2 fold change was 0.153 (inactive). In the case of TRMT2A (UniProt Q8IZ69), the log2 fold change is reported as 0.058 (inactive). For VPS35L (UniProt Q7Z3J2), the log2 fold change was 0 (inactive). For WDR61 (UniProt Q9GZS3), the log2 fold change was 0.012 (inactive). For TMEM219 (UniProt Q86XT9), the log2 fold change was -0.162 (inactive). In the case of UBA6, the log2 fold change is reported as -0.002 (inactive). USP34 (UniProt Q70CQ2) was tested, and the log2 fold change was 0.034 (inactive). With UBE4B isoform 4 (UniProt O95155) the log2 fold change was -0.003 (inactive).
